A selection: hits, their analogues and other compounds. The true share with any hit is near 2.7%.
RXFP1 antagonist – antagonists of human relaxin receptor RXFP1; Q9HBX9; HEK293-RXFP1, relaxin-stimulated cAMP HTRF, 30 min; stronger effect = lower value; activity change, negative = inhibition, % at 57.5 µM; actives 0.59% (n = 350,000);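 active = activity change of -60% or lower, but not beyond a set lower limit; inconclusive = change between -60% and -40%, or beyond the set limit; inactive = change above -40%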
pAkt inh – inhibitors of Akt phosphorylation. AID 651550. activity change, % for hits at 50 µM. Neuro2A IGF-stimulated pAkt S473 HTRF, 20 min; stronger effect = lower value. actives 0.32% (n = 360,000); in the data active = activity change below about -80%; inconclusive = mostly about -51% to -80%
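Single-point screen (50 µM final compound) in Neuro2A cells stimulated 20 min with 6 nM IGF at 37 deg C. After lysis, Ser473-phosphorylated Akt read by HTRF (ex 330 nm, em 615/665 nm) as the 665/615 ratio.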
gsp antag – antagonists of gsp mutant (McCune-Albright syndrome); Potency, µM (top dose mostly 76.9 µM), usual class: inhibitors; actives 0.4% (n = 340,000); gsp-mutant cells, cAMP HTRF, 30 min; calls by dose curve; cell line not stated here;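 note: intracellular cAMP measured with PDE inhibitor Ro 20-1724 present during compound exposure; nearly all actives have a fitted effect of over 65% in size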
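HTRF cAMP measurement after 30 min RT detection following 30 min, 37C compound treatment alongside […] (added as 300 uM solution) in G418-selected cells seeded at 2000/well and grown 16–24 h.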
ClpP mod – qHTS Assay for Activators of ClpP. ATP-dependent Clp protease proteolytic subunit (Bacillus subtilis (strain 168)), P80244. purified B. subtilis ClpP, FRET peptide cleavage, 20 min. Potency, µM (titrated, usually from 57.5 µM). actives 1.9% (n = 340,000); active = well fitted falling curve with a large enough effect; inconclusive = small, poorly fitted or top-dose-only effect; inactive = no such curve, though single readings can be large or run the other way; note: the source files actives as falling curves though it sought activators and does not explain the sign; nearly all actives have a fitted effect of over 65% in size
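Purified B. subtilis ClpP, 10 microg/mL final in Tris/HCl pH8 with KCl, BSA, glycerol and Tween-20, cleaved an Abz/nitrotyrosine-quenched decapeptide. Fluorescence (ex 320, em 430) was read at 0 and 20 min at room temperature. Delta was normalized to 5.8 microM ADEP and DMSO/no-enzyme controls.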
gsp ag – gsp mutant agonism | actives 0.13% (n = 340,000) | Potency, µM (highest dose often 76.9 µM), usual class: activators | gsp mutant cells, cAMP HTRF, 30 min; active = well fitted activation curve with a large enough effect; inconclusive = small, poorly fitted or top-dose-only effect, or another doubt; inactive = no such curve, though single readings can be large or run the other way; cell line not stated here;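 note: phosphodiesterase inhibitor Ro 20-1724 added with compounds to block cAMP breakdown; nearly all actives have a fitted effect of over 60% in size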
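Cells stably selected in G418 were plated at 2000/well, grown 16-24 hr, then given compounds in DMSO with the PDE inhibitor […] (300 uM solution added) for 30 min at 37C; cAMP was read by HTRF.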
RXFP1 ag – agonists of human relaxin receptor RXFP1. HEK293T-RXFP1 cAMP TR-FRET, 30 min; response scale: percent of porcine relaxin response, buffer zero. Potency, µM (top dose mostly 57.5 µM), actives largely listed as activators. actives 0.3% (n = 370,000); active = well fitted activation curve with a large enough effect; inconclusive = small, poorly fitted or top-dose-only effect; note: nearly all actives have a fitted effect of over 60% in size
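Agonist response is measured as cAMP accumulation in an RXFP1-transfected HEK293T line under PDE4 inhibition. Values are scaled between buffer-only and 29 nM porcine relaxin, and EC50s come from standard Hill equation fits.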
Numbers stand for hits; – = inactive; ? = inconclusive; · = no result shown; [ ] = another dose, or the depositor's remark.

SMILES	RXFP1 antagonist	pAkt inh	gsp antag	ClpP mod	gsp ag	RXFP1 ag
COc1ccc(CC(=O)N/N=C/c2cccnc2)cc1OC	–	–	–	–	–	32µM
COc1ccc(N2CCN(c3ncnc4c3[nH]c3ccccc34)CC2)cc1	?	·	16µM	–	–	–
CCn1c(NC(C)=O)c(-c2ccccc2Cl)c(=O)c2ccccc21	–	–	–	–	–	–
Cc1cccc(C)c1NC(=O)CN(C)C(=O)CCc1nc2sc3c(c2c(=O)[nH]1)CCCC3	–	–	–	–	–	–
CCn1c(C(=O)NCc2ccc(F)cc2)cc2oc3ccccc3c21	·	·	·	–	·	–
Cc1cccnc1NC(=O)c1ccc(Cl)c(S(=O)(=O)N2CCCCCC2)c1	–	–	–	–	–	–
Cc1c(C(=O)NC2CC2)oc2ccccc12	–	–	–	–	?	–
CCCCC(O)/C=C(C)/C=C/C=C/C(=O)N1CCCC1=O (configuration not stated)	–	·	·	·	·	·
O=C(N/N=C/c1ccc2c(c1)OCO2)c1ccn(Cc2ccc(Cl)cc2)n1	–	–	–	28µM	–[15.4 µM]	–
CCOC(=O)CC(=O)CSc1ncnc2c1oc1ccccc12	–	–	?	–	?	0.79µM
CC(=O)c1c(C)[nH]c(C(=O)COc2ccc(C#N)cc2)c1C	–	–	–	–	–	–
O=C(C[n+]1cc2ccccc2c2ccccc21)c1ccccc1	–	–	–	25µM	–	–
COc1ccc(NCc2cc3cc4c(cc3n(CC(=O)Nc3cc(C)cc(C)c3)c2=O)OCO4)cc1	·	·	·	–	·	–
CCn1cc(-c2cc(C(F)(F)F)n3nc(C(=O)O)cc3n2)c(C)n1	–	-112%	–	–	–	–
COc1ccc(C(=O)N(Cc2ccco2)Cc2cccs2)c(OC)c1	·	·	·	–	·	·
O=Cc1ccc(N2CCOCC2)cc1	·	·	·	–	·	·
COc1ccccc1N1CCN(C(c2ccc(F)cc2)c2nnnn2C(C)C)CC1 (configuration not stated)	–	–	–	18µM	?	–
CCOc1cccc(C2/C(=C(/O)c3ccc4c(c3)CC(C)O4)C(=O)C(=O)N2Cc2ccncc2)c1 (configuration not stated)	–	–	–	–	5µM	?
Cc1ccc(-n2c(=O)c3ccc(C(=O)NCc4ccco4)cc3n(CC(=O)Nc3ccccc3C(F)(F)F)c2=O)cc1	·	·	·	–	·	–
O=C1c2[nH]nc(-c3ccccc3O)c2C(c2ccc(Cl)cc2)N1Cc1ccco1 (configuration not stated)	-110.8	·	·	–	·	–
Cc1ccc(N(CCC#N)C(=O)CSc2nc3ccccc3c(=O)[nH]2)cc1	–	–	50µM	–	–	–
CC(=O)N1CCC(=NNC(=O)c2cc3ccccc3cc2O)CC1	-92.9	·	?	–	–	–
CN(C(=O)CSc1ncnc2ccccc12)C1CCS(=O)(=O)C1 (configuration not stated)	–	–	–	–	12.6µM	–
Cc1ccc2c(c1)c(=O)c(C(=O)c1ccccc1)cn2Cc1ccccc1F	–	·	·	–	·	–
NC(=S)N/N=C/c1ccc(-n2nncc2-c2ccc(Cl)cc2)cc1	-73	–	–	·	–	–
COc1ccc(NC(=O)Cc2ccccc2)cn1	–	–	–	·	–[15.4 µM]	–
COc1cc(C=Nc2ccccc2C(=O)Nc2ccccc2)cc(OC)c1OC	–	–	–	25µM	–	–
CC(NC(=O)c1cc2sccc2n1Cc1ccc(F)cc1)c1ccccc1 (configuration not stated)	·	·	·	–	·	–
